Structures are written as SMILES. Records with an inconclusive call do not appear. Calls of active or inactive are those of the source. Unless noted, the call rests on the fitted dose curve; in most records, active means well fitted curve in the direction sought with a large enough effect in the repeat runs; inconclusive means weak or mixed curves; inactive means no such curve, though single readings can be large; an effect the other way counts as inactive or inconclusive.

In PubChem BioAssay (Tox21) one finds Potency and outcome data, which are given here for 6 molecules.

Assay [1] deals with Peroxisome proliferator-activated receptor delta (Homo sapiens) (UniProt Q03181). As to the kind of experiment: qHTS assay to identify small molecule agonists of the peroxisome proliferator-activated receptor delta (PPARd) signaling pathway (AID 743212; calls by dose curve). Conditions: HEK293H PPARd-UAS-bla, beta-lactamase FRET ratio, 17 h; series mostly up to 62.6 µM. Summed up: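 Beta-lactamase reporter read by fluorescence (LiveBLAzer B/G FRET, 2 h, room temperature). Test agents, in DMSO, incubated at 37 C with PPARd-bla HEK293H cells.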
Sequence of Peroxisome proliferator-activated receptor delta (Homo sapiens) (Q03181 whole entry, looked up): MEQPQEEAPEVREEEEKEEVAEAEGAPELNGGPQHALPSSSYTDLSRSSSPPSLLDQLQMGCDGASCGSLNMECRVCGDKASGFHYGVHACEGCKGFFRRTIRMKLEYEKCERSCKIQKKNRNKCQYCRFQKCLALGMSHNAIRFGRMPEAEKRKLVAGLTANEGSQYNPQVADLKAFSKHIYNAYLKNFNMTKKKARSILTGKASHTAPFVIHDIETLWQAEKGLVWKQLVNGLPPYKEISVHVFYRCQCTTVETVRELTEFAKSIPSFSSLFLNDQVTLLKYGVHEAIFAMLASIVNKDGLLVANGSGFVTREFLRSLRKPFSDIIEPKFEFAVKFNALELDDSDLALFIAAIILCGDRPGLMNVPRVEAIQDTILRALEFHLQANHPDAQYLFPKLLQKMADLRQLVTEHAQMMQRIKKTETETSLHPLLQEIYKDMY
(In general: qHTS replaces the single test concentration by a dilution series.)

A short description of assay [2]: qHTS assay to identify small molecule antagonists of the peroxisome proliferator-activated receptor delta (PPARd) signaling pathway - cell viability counter screen (AID 743213). Further: nearly all actives have a fitted effect of over 50% in size. Further: potency means the concentration at half of the fitted maximal effect. Conditions: PPARd-bla HEK293H viability, CellTiter-Glo luminescence, 17 h; series mostly up to 62 µM. In outline:
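Luminescence from CellTiter-Glo, added after the bla read and incubated 30 min at room temperature, gives viability of HEK293H PPARd-bla cells exposed to compounds for 17 h at 37 C with 300 nM L165041.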

Assay [3] in a line: qHTS assay to identify small molecule agonists of the farnesoid-X-receptor (FXR) signaling pathway - cell viability counter screen (AID 743218). Further: nearly all actives have a fitted effect of over 45% in size. Conditions: FXR-bla HEK293T viability, CellTiter-Glo luminescence, 16 h; series mostly up to 62.6 µM. Summed up:
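Quantitative HTS counter screen measuring ATP-based viability via CellTiter-Glo luminescence in HEK 293T cells carrying a UAS-driven beta-lactamase reporter, after 16 h compound exposure at 37 C.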

A short description of assay [4]: qHTS assay to identify small molecule antagonists of the farnesoid-X-receptor (FXR) signaling pathway - cell viability counter screen (AID 743221; active means well fitted cell-killing curve with a large enough effect in the repeat runs, not every such curve was filed as active; further: nearly all actives have a fitted effect of over 50% in size). Conditions: FXR-bla HEK293T viability, CellTiter-Glo luminescence, 16 h; series mostly up to 62.6 µM. In outline: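 After a 5 h settling period, FXR-bla HEK 293T cells receive compound and chenodeoxycholic acid (50 uM final) and incubate 16 h at 37 C; CellTiter-Glo luminescence, read after 30 min at room temperature, reports cell viability.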

Assay [5] can be described thus: qHTS assay to identify small molecule agonists of the vitamin D receptor (VDR) signaling pathway - cell viability counter screen (AID 743224). Further: nearly all actives have a fitted effect of over 50% in size. Further: potency means the concentration at half of the fitted maximal effect. Conditions: VDR-bla HEK293T viability, CellTiter-Glo luminescence, 16 h; series mostly up to 62.6 µM. In outline: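 CellTiter-Glo viability readout on VDR-bla cells, measured after 16 h of compound treatment at 37C in the same wells.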

Assay [6] is described as follows: qHTS assay to identify small molecule antagonists of the vitamin D receptor (VDR) signaling pathway - cell viability counter screen (AID 743225). Further: nearly all actives have a fitted effect of over 50% in size. Further: potency means the concentration at half of the fitted maximal effect. Conditions: VDR-bla HEK293T viability, CellTiter-Glo luminescence, 16 h; series mostly up to 61 µM. In outline: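 Parallel cytotoxicity test: VDR-UAS-bla HEK 293T, 3 nM (final) 1-alpha,25-dihydroxyvitamin D3 with test compound, 16 h, 37C. Endpoint is CellTiter-Glo luminescence in the same wells.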

A short description of assay [7]: qHTS assay to identify small molecule agonists of the endoplasmic reticulum stress response signaling pathway (AID 1159516; active means well fitted activation curve with a large enough effect in the signal ratio in the repeat runs, not every such curve was filed as active; the % refers to the signal ratio). Conditions: ESRE-bla HeLa, ER stress beta-lactamase reporter, 5 h; series mostly up to 61 µM. In outline: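 Fluorescence at 460 and 530 nm (405 nm excitation) reports beta-lactamase from an ER stress response element in HeLa cells treated 5 hr at 37 C.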

The nature of assay [8]: qHTS assay to identify small molecule agonists of the endoplasmic reticulum stress response signaling pathway - cell viability counter screen (AID 1159517; calls by dose curve; further: nearly all actives have a fitted effect of over 50% in size). Conditions: ESRE-bla HeLa viability, CellTiter-Glo luminescence, 5 h; series mostly up to 61 µM. Summed up: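 Cytotoxicity of test compounds toward ESRE-bla HeLa cells was assessed after 5 hr exposure. The luminescent CellTiter-Glo signal was measured 30 min after reagent addition.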

Assay [9] is described as follows: qHTS assay to identify small molecule antagonists of the retinoid-related orphan receptor gamma (ROR-gamma) signaling pathway - cell viability counter screen (AID 1159520). Further: nearly all actives have a fitted effect of over 50% in size. Further: potency means the concentration at half of the fitted maximal effect. Conditions: Tet-on RORgamma CHO cells viability, ATP luminescence, 16 h; series mostly up to 92.4 µM. In outline: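 Tet-on ROR gamma CHO cells (1,000/well) were plated 4 hr, given compounds in DMSO for 2 hr at 37 C, then induced with 1 uM final doxycycline for 16 hr. Viability was read as ATP by CellTiter-Glo luminescence after 30 min.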

The target of assay [10] is Nuclear receptor ROR-gamma (Homo sapiens) (UniProt P51449). As to the kind of experiment: qHTS assay to identify small molecule antagonists of the retinoid-related orphan receptor gamma (ROR-gamma) signaling pathway (AID 1159521; further: nearly all actives have a fitted effect of over 50% in size; further: potency means the concentration at half of the fitted maximal effect). Conditions: Tet-on RORgamma CHO cells, RORE-luciferase, 16 h; series mostly up to 92.4 µM. In outline:
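Decreased RORE-driven luciferase luminescence indicates antagonism. Tet-on RORγ CHO cells received compound, then 1 uM final doxycycline 2 h later; signal read after 16 h incubation.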

Assay [11] in a line: qHTS assay to identify small molecule agonists of the AP-1 signaling pathway - cell viability counter screen (AID 1159525; calls by dose curve; further: nearly all actives have a fitted effect of over 55% in size). Conditions: ME-180 AP-1-bla cells viability, ATP luminescence, 5 h; series mostly up to 76.8 µM. In outline:
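Each titration point was normalised to DMSO and tetra n-octyl ammonium bromide controls. The read was Cell Titer Glo luminescence after 30 min at RT, following 5 h compound exposure of ME-180 AP-1-bla cells at 37 °C.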

The target in assay [12] is Peroxisome proliferator-activated receptor delta (Homo sapiens) (UniProt Q03181). As to the kind of experiment: qHTS assay to identify small molecule antagonists of the peroxisome proliferator-activated receptor delta (PPARd) signaling pathway (AID 743215; active means well fitted inhibition curve with a large enough effect in the signal ratio in the repeat runs, not every such curve was filed as active; the % refers to the signal ratio;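 further: cells stimulated with agonist L165041 at 300 nM final during compound exposure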). Conditions: HEK293H PPARd-UAS-bla, beta-lactamase FRET ratio, antagonist, 17 h; series mostly up to 62 µM. In outline:
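Here, a reporter line (HEK293H, beta-lactamase under a UAS) measures PPARd signaling. Compounds are tested against agonist L165041 at 300 nM final concentration over 17 h at 37 C, with fluorescence read after substrate.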

The target of assay [13] is Bile acid receptor (Homo sapiens) (UniProt Q96RI1). As to the kind of experiment: qHTS assay to identify small molecule agonists of the farnesoid-X-receptor (FXR) signaling pathway (AID 743220; active means well fitted activation curve with a large enough effect in the signal ratio in the repeat runs, not every such curve was filed as active; the % refers to the signal ratio). Conditions: HEK293T FXR-UAS-bla, beta-lactamase FRET ratio, 16 h; series mostly up to 62.6 µM. Summed up:
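FXR-UAS-bla HEK 293T cells carrying a UAS-driven beta-lactamase reporter were plated for 5 h at 37C/5% CO2, then exposed to DMSO-dissolved Tox21 10K compounds for 16 h at 37C. A LiveBLAzer B/G FRET substrate was loaded for 2 h at room temperature before fluorescence reading.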

The target in assay [14] is Vitamin D3 receptor (Homo sapiens) (UniProt P11473). The assay can be described thus: qHTS assay to identify small molecule agonists of the vitamin D receptor (VDR) signaling pathway (AID 743222; calls by dose curve). Conditions: HEK293T VDR-UAS-bla, beta-lactamase FRET ratio, 16 h; series mostly up to 63.5 µM. In outline: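 Tox21 cell reporter format: VDR-bla line, 16 h compound exposure in 5% CO2 at 37C, then fluorescence intensity after 2 h with LiveBLAzer B/G FRET substrate.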
Sequence of Vitamin D3 receptor (Homo sapiens) (P11473 whole entry, looked up): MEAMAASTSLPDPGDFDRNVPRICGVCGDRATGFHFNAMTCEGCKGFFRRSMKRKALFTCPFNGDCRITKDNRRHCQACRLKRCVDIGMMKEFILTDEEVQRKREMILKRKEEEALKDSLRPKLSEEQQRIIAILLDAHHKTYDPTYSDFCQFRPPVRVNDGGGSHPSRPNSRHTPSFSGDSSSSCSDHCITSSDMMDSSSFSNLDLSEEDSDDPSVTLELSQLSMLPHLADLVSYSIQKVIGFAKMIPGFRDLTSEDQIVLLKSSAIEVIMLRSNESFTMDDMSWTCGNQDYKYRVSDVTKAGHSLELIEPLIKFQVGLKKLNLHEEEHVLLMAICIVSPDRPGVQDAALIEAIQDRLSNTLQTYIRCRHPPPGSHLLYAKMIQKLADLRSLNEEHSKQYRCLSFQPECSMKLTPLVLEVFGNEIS

Assay [15] has the same target. The assay can be described thus: qHTS assay to identify small molecule antagonists of the vitamin D receptor (VDR) signaling pathway (AID 743223; active means well fitted inhibition curve with a large enough effect in the signal ratio in the repeat runs, not every such curve was filed as active; the % refers to the signal ratio). Conditions: VDR-UAS-bla HEK293T, beta-lactamase FRET ratio, 16 h; series mostly up to 61 µM. In outline: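 Reporter line VDR-bla; stimulus 1alpha,25-(OH)2 vitamin D3, 3 nM final; compound co-addition, 16 h 37C/5% CO2; LiveBLAzer B/G substrate 2 h RT; fluorescence intensity.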

Assay [16] can be described thus: qHTS assay to identify small molecule agonists of the NFkB signaling pathway - cell viability counter screen (AID 1159515; calls by dose curve; further: nearly all actives have a fitted effect of over 55% in size; further: potency means the concentration at half of the fitted maximal effect). Conditions: NFkB-bla ME-180 viability, CellTiter-Glo luminescence, 5 h; series mostly up to 61 µM. Summed up: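 Tox21 library compounds were tested for cytotoxicity against NFkB-bla ME-180 cells during a 5 hr exposure at 37 C. CellTiter-Glo luminescence served as the viability read-out.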

The nature of assay [17]: qHTS assay to identify small molecule agonists of the AP-1 signaling pathway (AID 1159526; calls by dose curve). Conditions: ME-180 (cervical carcinoma) AP-1-bla reporter, beta-lactamase FRET ratio, 5 h; series mostly up to 76.8 µM.
A short description of assay [18]: qHTS assay to identify small molecule agonists of the peroxisome proliferator-activated receptor delta (PPARd) signaling pathway - cell viability counter screen (AID 743211). Further: nearly all actives have a fitted effect of over 55% in size. Conditions: PPARd-bla HEK293H viability, CellTiter-Glo luminescence, 17 h; series mostly up to 62.6 µM. In outline: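 qHTS cell viability: PPARd-bla HEK293H; 17 h cpd, 37C; CellTiter-Glo, luminescence at 30 min RT.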

The target in assay [19] is Bile acid receptor (Homo sapiens) (UniProt Q96RI1). As to the kind of experiment: qHTS assay to identify small molecule antagonists of the farnesoid-X-receptor (FXR) signaling pathway (AID 743217; active means well fitted inhibition curve with a large enough effect in the signal ratio in the repeat runs, not every such curve was filed as active; the % refers to the signal ratio). Conditions: HEK293T FXR-UAS-bla, beta-lactamase ratio, CDCA-stimulated, 16 h; series mostly up to 62.6 µM. Summed up: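 Test compounds are pin-transferred onto FXR-bla HEK 293T cells, then chenodeoxycholic acid is added at 50 uM final. After 16 h at 37 °C, LiveBLAzer B/G substrate is applied for 2 h at room temperature and fluorescence read.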
Sequence of Bile acid receptor (Homo sapiens) (Q96RI1 whole entry, looked up): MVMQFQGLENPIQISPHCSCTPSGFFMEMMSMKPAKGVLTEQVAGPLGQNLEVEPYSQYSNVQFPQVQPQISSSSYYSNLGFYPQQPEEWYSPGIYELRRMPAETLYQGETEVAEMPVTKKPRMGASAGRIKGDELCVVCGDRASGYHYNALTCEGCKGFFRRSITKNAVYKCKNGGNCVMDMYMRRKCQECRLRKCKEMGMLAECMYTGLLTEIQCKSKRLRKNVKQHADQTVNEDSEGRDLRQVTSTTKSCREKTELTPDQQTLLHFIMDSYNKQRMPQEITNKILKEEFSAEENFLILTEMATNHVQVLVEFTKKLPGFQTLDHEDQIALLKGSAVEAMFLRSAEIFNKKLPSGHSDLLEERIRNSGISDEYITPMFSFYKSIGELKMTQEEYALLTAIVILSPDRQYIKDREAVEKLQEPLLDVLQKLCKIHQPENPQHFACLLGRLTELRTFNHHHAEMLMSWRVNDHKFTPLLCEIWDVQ

The target of assay [20] is Retinoic acid receptor RXR-alpha (Homo sapiens) (UniProt P19793). As to the kind of experiment: qHTS assay to identify small molecule agonists of the RXR signaling pathway (AID 1159527; calls by dose curve; further: nearly all actives have a fitted effect of over 35% in size). Conditions: HEK293T RXRa-UAS-bla, beta-lactamase ratio, 16 h; series mostly up to 76.8 µM. In outline: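 16 hr incubation of compound-treated RXR-alpha-UAS-bla HEK 293T cells (2% charcoal-stripped FBS, 37 C) preceded a 2 hr room-temperature LiveBLAzer FRET substrate step and blue/green fluorescence measurement.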
Sequence of Retinoic acid receptor RXR-alpha (Homo sapiens) (P19793 whole entry, looked up): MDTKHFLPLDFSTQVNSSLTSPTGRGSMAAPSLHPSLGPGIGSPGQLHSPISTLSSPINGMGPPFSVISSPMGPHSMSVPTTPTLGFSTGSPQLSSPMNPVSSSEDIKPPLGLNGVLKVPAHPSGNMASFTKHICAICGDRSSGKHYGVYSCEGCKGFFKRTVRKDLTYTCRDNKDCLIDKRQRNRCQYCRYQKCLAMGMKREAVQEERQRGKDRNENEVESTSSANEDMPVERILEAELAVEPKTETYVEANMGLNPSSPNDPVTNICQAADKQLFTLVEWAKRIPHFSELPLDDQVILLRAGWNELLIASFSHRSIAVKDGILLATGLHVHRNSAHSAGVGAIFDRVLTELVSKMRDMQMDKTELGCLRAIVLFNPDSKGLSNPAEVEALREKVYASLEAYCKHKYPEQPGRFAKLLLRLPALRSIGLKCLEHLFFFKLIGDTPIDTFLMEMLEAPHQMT

Regarding `[Cl][Sb]([Cl])[Cl]`, the Potency result in assay [1], in assay [2], in [3], in [4], in assay [5] and in assay [6] was “inactive” each time. In addition, the Potency result in [7], in assay [8] and in [11] was “inactive” throughout. Besides, the Potency is 48.6 µM (active) in assay [9] and 5.45 µM (active) in [10].

As for `Cc1ccc(OP(=O)(Oc2ccccc2)Oc2ccccc2)cc1`, the Potency result in assay [1], in assay [2], in assay [12], in assay [3], in assay [4] and in [14] was “inactive” in each case. For the same molecule, the Potency result in assay [15], in [5], in assay [6], in assay [16], in assay [11] and in [17] was “inactive” each time. Further, in assay [13], the outcome was inactive.

In the case of `CC(C)CC(C)Nc1ccc(Nc2ccccc2)cc1` (stereo not drawn), the Potency was 38.3 µM (active) in [2]; 38.3 µM (active) in [5]; 48.2 µM (active) in [6]; 54 µM (active) in assay [16]; 47.7 µM (active) in assay [10].

As for `CC(C)OS(C)(=O)=O`, the Potency entry in assay [18], in assay [1], in assay [2], in assay [12], in [19] and in [3] was “inactive” in each case. Moreover, the Potency result in [4], in assay [14], in [5], in assay [6], in assay [7] and in [8] was “inactive” in each case. In addition, the Potency result in assay [9], in assay [11] and in assay [17] was “inactive” throughout. For the same molecule, the outcome in assay [13] and in assay [20] was inactive.

As to `N#CNC#N`, the Potency result in assay [2], in [19], in assay [3], in assay [4], in assay [14] and in assay [15] was “inactive” in each case. For the same molecule, the Potency result in [5], in assay [7], in assay [8], in assay [9], in assay [10] and in assay [11] was “inactive” throughout. Also, the Potency entry in assay [17] was “inactive”. For the same molecule, the outcome in [13] and in assay [20] was inactive.

Consider `CC(C)CCCCCOC(=O)c1ccccc1C(=O)OCCCCCC(C)C`, for which the Potency result in assay [1], in [2], in assay [12], in assay [19], in assay [3] and in [4] was “inactive” each time. Also, the Potency entry in [14], in assay [15], in assay [5], in assay [6], in [7] and in assay [8] was “inactive” each time. Moreover, the Potency result in assay [9], in [10], in assay [11] and in assay [17] was “inactive” each time. In assay [13], the outcome was inactive.
